# Measured values taken from PubChem BioAssay (NCATS).
# Unmarked numbers belong to inactive results. Results filed as inconclusive are left out. Where a call stands in place of a potency, no number is given. Active and inactive are the calls of the source. Unless noted, calls follow the shape of the dose curve; as a rule, active = well fitted curve in the direction sought with a large enough effect; inconclusive = small, poorly fitted or top-dose-only effect, or another doubt; inactive = no such curve, though single readings can be large; an effect the other way counts as inactive or inconclusive.
# Key:
# [1] = target: Voltage-gated inwardly rectifying potassium channel KCNH2 (Homo sapiens) (UniProt Q12809); test: qHTS Assay for Small Molecule Inhibitors of the Human hERG Channel Activity (AID 588834);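 also: lower thallium flux fluorescence means stronger hERG block; nearly all actives have a fitted effect of over 50% in size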; also: potency is read from the fitted curve at half-maximal effect
# Voltage-gated inwardly rectifying potassium channel KCNH2 (Homo sapiens), sequence (Q12809 whole entry, looked up): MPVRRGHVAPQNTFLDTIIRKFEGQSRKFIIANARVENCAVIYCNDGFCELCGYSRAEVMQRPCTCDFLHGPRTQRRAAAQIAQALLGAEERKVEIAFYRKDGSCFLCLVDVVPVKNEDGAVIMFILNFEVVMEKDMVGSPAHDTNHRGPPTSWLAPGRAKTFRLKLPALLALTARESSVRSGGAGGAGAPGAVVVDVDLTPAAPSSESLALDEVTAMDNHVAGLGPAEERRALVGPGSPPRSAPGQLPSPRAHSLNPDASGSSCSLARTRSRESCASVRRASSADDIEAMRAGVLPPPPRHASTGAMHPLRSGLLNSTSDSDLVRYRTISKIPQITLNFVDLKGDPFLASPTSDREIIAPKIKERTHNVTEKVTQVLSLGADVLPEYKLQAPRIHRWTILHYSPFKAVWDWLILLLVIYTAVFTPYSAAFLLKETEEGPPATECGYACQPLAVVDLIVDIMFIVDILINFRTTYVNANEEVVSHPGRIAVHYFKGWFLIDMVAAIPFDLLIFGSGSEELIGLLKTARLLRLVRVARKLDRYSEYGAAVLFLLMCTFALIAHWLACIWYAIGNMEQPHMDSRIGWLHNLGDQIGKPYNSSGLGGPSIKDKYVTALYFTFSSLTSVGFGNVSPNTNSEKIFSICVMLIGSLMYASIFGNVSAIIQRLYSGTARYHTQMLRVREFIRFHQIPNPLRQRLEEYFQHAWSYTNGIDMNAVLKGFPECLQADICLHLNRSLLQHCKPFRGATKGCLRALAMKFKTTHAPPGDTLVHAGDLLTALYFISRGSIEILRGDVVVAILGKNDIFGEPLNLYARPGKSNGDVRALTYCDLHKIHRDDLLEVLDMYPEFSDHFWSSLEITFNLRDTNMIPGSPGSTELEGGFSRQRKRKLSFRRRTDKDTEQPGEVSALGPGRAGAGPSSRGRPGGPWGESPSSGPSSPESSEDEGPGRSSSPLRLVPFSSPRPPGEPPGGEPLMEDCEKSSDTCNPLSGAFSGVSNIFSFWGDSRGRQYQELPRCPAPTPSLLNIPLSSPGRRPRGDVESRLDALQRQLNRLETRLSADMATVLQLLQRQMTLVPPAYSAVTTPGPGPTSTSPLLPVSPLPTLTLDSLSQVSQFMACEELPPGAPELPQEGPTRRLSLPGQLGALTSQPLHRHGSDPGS
# How it was run: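 hERG block measured as reduced thallium-dye (FluxOR) fluorescence after stimulation buffer addition, read over 2 min. Cells were hERG-BacMam-transduced U2OS exposed to compound ~10 min […]; concentration-response fitted with Hill equation for AC50.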
# [2] = target: Glutaminase kidney isoform, mitochondrial (Homo sapiens) (UniProt O94925); test: qHTS for Inhibitors of Glutaminase (GLS): LOPAC Validation (AID 624146);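 also: glutamate product detected by oxidase and peroxidase coupled Amplex red fluorescence gain; series mostly up to about 46 µM; nearly all actives have a fitted effect of over 60% in size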
# Glutaminase kidney isoform, mitochondrial (Homo sapiens), sequence (O94925 whole entry, looked up, canonical isoform): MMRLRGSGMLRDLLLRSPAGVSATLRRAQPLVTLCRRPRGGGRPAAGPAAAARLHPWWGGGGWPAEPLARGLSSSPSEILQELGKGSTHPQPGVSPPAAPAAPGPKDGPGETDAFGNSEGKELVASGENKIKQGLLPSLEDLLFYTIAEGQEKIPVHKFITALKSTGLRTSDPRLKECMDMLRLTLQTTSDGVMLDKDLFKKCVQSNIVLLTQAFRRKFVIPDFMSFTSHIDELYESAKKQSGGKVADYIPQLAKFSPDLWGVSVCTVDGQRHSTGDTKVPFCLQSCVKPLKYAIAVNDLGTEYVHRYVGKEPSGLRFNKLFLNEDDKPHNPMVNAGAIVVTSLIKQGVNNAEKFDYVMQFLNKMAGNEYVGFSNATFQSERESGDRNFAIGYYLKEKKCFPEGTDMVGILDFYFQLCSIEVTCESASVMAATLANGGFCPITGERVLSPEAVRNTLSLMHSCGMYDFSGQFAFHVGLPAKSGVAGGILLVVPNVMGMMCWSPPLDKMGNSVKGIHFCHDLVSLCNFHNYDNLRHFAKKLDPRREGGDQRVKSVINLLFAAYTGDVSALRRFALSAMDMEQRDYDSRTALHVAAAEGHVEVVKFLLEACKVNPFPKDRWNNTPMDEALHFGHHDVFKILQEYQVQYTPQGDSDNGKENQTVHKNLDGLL
# How it was run: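 hKGA; 45 mM KH2PO4 pH 8.2 + 0.02% Tween-20; cpd via pin tool; 1 mM Gln soln; GluOx/HRP/Amplex Red; RT 30 min; fluor. t0 & final.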
# [3] = qHTS of Trypanosoma Brucei Inhibitors: LOPAC Validation (AID 624147)
# How it was run: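 T. brucei PYK with substrate was exposed to pin-transferred compounds across a concentration series, then started with 130 uM ADP (final). After 45 min at room temperature, Kinase-Glo Plus luminescence was read, normalized and curve-fitted.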
# [4] = target: Glucagon-like peptide 1 receptor (Homo sapiens) (UniProt P43220); test: qHTS of GLP-1 Receptor Agonists: LOPAC Validation (AID 624148);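 also: higher luminescence signal means agonism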
# Glucagon-like peptide 1 receptor (Homo sapiens), sequence (P43220 whole entry, looked up): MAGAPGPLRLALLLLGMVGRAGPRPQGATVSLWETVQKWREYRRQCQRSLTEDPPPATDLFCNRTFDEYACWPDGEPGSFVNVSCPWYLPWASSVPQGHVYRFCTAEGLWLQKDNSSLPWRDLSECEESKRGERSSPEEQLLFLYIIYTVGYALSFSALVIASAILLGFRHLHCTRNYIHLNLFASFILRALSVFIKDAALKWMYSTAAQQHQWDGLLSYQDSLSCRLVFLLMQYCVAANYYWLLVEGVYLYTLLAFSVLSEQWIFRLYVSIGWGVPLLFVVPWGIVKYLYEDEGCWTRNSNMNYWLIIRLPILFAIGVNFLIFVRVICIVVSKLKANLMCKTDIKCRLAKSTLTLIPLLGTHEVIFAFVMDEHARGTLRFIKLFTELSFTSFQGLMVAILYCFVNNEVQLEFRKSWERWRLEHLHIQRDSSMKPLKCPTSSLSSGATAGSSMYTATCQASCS
# How it was run: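 HEK293 cells stably co-expressing a cAMP-responsive luciferase reporter and a hypersensitive GLP-1R were plated 12 h at 37 °C and exposed to compounds for 4-6 hr at 37 °C, 5% CO2. Luminescence was read 12 min after adding detection reagent.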
# [5] = qHTS of Nrf2 Activators: LOPAC Validation (AID 624149)
# How it was run: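 Following overnight seeding in 5% FBS OPTI-MEM, AREc32_Fluc cells receive compounds for a 24 hr incubation at 37 deg C with 5% CO2. Steady-Glo is added, and after 30 min at RT luminescence is recorded.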
# [6] = HTS Assay for Allosteric Antagonists of the Human D2 Dopamine Receptor: Hit Validation in HTRF (AID 624455);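 also: stable D1 dopamine receptor cell line scored for blocking the D1 response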
# How it was run: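 Validation of hits used D1 receptor stably expressed in cells with HTRF detection of response inhibition; origin screen measured calcium flux following EC80 dopamine in a force-coupled, inducible Hek293 Trex D2 cell line.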
# [7] = qHTS assay for small molecule agonists of the antioxidant response element (ARE) signaling pathway (AID 651741; active = well fitted activation curve with a large enough effect in the signal ratio; the % refers to the signal ratio; also: potency is read from the fitted curve at half-maximal effect)
# How it was run: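 Beta-lactamase reporter expression driven by the antioxidant response element in HepG2 cells was detected by fluorescence with LiveBLAzer B/G FRET substrate (2 h, room temperature) following 16 h compound treatment at 37 C.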
# [8] = qHTS assay for small molecule activators of the p53 signaling pathway (AID 651743; active = well fitted activation curve with a large enough effect in the signal ratio, not every such curve was filed as active; the % refers to the signal ratio; also: series mostly up to about 92 µM); settings: HCT-116 p53RE-bla, beta-lactamase FRET ratio, 16 h; hits give high values
# How it was run: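 Here HCT-116 cells with an integrated p53-responsive beta-lactamase gene were incubated with compounds (16 hours, 37 C) after a 5-hour plating period; beta-lactamase activity was detected as fluorescence intensity via B/G FRET substrate.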
# [9] = qHTS assay for small molecule activators of the nuclear factor-kappa B (NF-kB) signaling pathway (AID 651749; active = well fitted activation curve with a large enough effect in the signal ratio; the % refers to the signal ratio; also: series mostly up to about 77 µM); settings: NF-kB-bla ME-180 cells, beta-lactamase FRET ratio, 16 h; hits give high values
# How it was run: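 Beta-lactamase reporter expression, controlled by NF-kB response elements in ME-180 cells, was quantified fluorometrically via FRET disruption; cells at 2,000/well had been incubated with 23 nL test compound for 16 hr.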
# [10] = qHTS assay for environmental chemicals that activate the Aryl hydrocarbon Receptor (AhR) signaling pathway (AID 651777); settings: 1A2-DRE human hepatoma cells, luciferase, 24 h; hits give high values; also: nearly all actives have a fitted effect of over 15% in size
# How it was run: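 Luminescence (One-Glo, 30 min, room temperature) reports AhR-driven luciferase in stably transfected human hepatoma cells bearing DRE and CYP1A2 promoter. Cells (1,200/well) were treated with compound for 24 hr at 37 C in qHTS format.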
# [11] = target: Peroxisome proliferator-activated receptor alpha (Homo sapiens) (UniProt Q07869); test: qHTS assay for small molecule agonists of the peroxisome proliferator-activated receptor alpha (PPARalpha) signaling pathway (AID 651778); settings: PathHunter PPARalpha complementation, chemiluminescence, 6 h; max response: hits give high values; also: potency is read from the fitted curve at half-maximal effect
# Peroxisome proliferator-activated receptor alpha (Homo sapiens), sequence (Q07869 whole entry, looked up): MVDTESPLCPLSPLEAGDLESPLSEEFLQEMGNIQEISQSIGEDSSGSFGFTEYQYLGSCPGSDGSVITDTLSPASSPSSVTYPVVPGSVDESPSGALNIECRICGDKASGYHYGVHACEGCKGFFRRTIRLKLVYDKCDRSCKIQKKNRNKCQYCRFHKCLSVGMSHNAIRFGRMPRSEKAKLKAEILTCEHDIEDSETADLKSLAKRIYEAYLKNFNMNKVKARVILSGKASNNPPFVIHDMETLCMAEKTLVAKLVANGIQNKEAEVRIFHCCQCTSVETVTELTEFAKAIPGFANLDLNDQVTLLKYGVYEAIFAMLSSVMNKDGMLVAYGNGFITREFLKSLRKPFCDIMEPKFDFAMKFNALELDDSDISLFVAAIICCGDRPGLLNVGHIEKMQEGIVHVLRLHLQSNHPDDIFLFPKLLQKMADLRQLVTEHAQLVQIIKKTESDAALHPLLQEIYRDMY
# How it was run: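 Cells plated at 2,000/well and held overnight at 37 C, 5% CO2, then compound added by pin tool for 6 hr; after PathHunter detection reagent and 60 min at room temperature, chemiluminescence from enzyme complementation was read.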
SMILES,Potency [1],Potency [2],Potency [3],Potency [4],Potency [5],Potency [6],Potency [7],activation [8],activation [9],activation [10],Potency [11]
CCCc1c(OCCCOc2ccc(OCC(=O)O)cc2)ccc(C(C)=O)c1O,inactive,inactive,inactive,inactive,inactive,inactive,54.5 µM (active),16.9%,-3.53%,0.459%,11.2 µM (active)
CCN(CC)CCCCCCCCOC(=O)c1cc(OC)c(OC)c(OC)c1,11.2 µM (active),inactive,inactive,inactive,inactive,inactive,,,,,
CNc1cc(NS(=O)(=O)c2ccc(N)cc2)nc(NC)n1,inactive,inactive,,inactive,inactive,inactive,,,,,
CCCn1c(=O)c2[nH]c(-c3ccc(S(=O)(=O)O)cc3)nc2n(CCC)c1=O,inactive,inactive,inactive,inactive,inactive,inactive,,,,,
CN(C)C(=O)/N=N/C(=O)N(C)C,inactive,inactive,,inactive,inactive,inactive,,,,,
NC[C@@H]1O[C@H](c2ccccc2)Cc2c1ccc(O)c2O,,inactive,inactive,inactive,inactive,,,,,,
O=C1Cc2c([nH]c3ccc(Br)cc23)-c2ccccc2N1,inactive,,inactive,inactive,,inactive,,,,,
